BAZ2B inh: inhibitors of human BAZ2B bromodomain; AlphaScreen BAZ2B-H3K14Ac peptide displacement; Potency, µM (highest dose often 114 µM), for the others: at the highest dose activity change, negative = inhibition, actives largely listed as inhibitors; hit rate 4.4% among 360,000; note: % is set by controls: 0 for no effect and ±100 for the full control effect; nearly all actives have a fitted effect of over 60% in size
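AlphaScreen displacement of biotin-H3(5-23)K14Ac peptide (50 nM final) from BAZ2B (50 nM final) in PBS pH 7.4, 0.01% Tween-20; complex preformed 30 min RT, then compounds (top 110 uM) 30 min RT, beads 20 min dark.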
HP1b chromo inh: blocks HP1-beta chromodomain binding to methylated histone tails | AlphaScreen HP1-beta / biotin-H3K9me3 peptide binding | AID 540317 | hit rate 0.56% among 390,000 | Potency, µM (series often up to 114 µM), for inactives: at the highest dose activity change, negative = inhibition, most hits filed as inhibitors | P83916; note: nearly all actives have a fitted effect of over 70% in size
Target sequence (P83916 whole entry, looked up): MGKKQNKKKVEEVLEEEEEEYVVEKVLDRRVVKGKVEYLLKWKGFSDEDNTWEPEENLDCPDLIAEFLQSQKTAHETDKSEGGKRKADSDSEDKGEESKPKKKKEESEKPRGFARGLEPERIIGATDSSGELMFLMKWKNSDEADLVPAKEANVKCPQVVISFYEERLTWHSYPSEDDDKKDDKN
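AlphaScreen: HP1-beta (50 nM) preformed 30 min with biotin-H3(1-18)K9me3 peptide (50 nM) in PBS pH 7.4, 0.01% Tween-20. Compound added for 30 min at RT, then streptavidin donor/nickel chelate acceptor beads (10 ug/mL) for 30 min.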
G9a block: blocks human histone lysine methyltransferase G9a; G9a H3K9 monomethylation, AlphaScreen, 2 h; Potency, µM (top dose mostly 102 µM), for the others: top-dose activity, negative = inhibition, most hits filed as inhibitors; hit rate 8.8% among 350,000; Q96KQ7; AID 504332; note: % is set by controls: 0 for no effect and ±100 for the full control effect; nearly all actives have a fitted effect of over 75% in size
Target sequence (Q96KQ7 913-1193 limits assumed): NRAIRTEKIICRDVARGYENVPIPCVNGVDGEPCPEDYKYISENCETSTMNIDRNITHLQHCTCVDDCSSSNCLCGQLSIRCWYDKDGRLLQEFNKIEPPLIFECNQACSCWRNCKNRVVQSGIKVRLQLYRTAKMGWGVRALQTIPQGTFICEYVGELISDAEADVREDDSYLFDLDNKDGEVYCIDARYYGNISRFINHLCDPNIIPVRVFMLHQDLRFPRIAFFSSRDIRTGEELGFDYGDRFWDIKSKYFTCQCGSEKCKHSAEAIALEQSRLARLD
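Chemiluminescent proximity detection of H3K9 monomethylation, read after 10 min bead incubation in the dark. Reaction: 20 nM G9a, 500 nM biotin-H3K9 peptide, 20 uM SAM cofactor, 2 h, room temperature, following 15 min enzyme-compound preincubation.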
JMJD2A Tudor inh: inhibitors of human JMJD2A Tudor domain; O75164; AlphaScreen JMJD2A-Tudor / H3K4me3 peptide binding; Potency, µM (top dose mostly 114 µM), for inactives: top-dose activity change, negative = inhibition, most hits filed as inhibitors; hit rate 4.4% among 390,000; note: % is set by controls: 0 for no effect and ±100 for the full control effect; nearly all actives have a fitted effect of over 50% in size
Sfp PPTase inh: Sfp phosphopantetheinyl transferase inhibition; Biochemical Sfp PPTase activity, qHTS; Potency, µM, inactives show largest response in the series, negative = inhibition, actives largely listed as inhibitors; hit rate 3.5% among 310,000;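 note: the enzyme is Sfp with the accession as filed and its product quenches rhodamine fluorescence; 0% = enzyme reaction without inhibitor and -100% = no enzyme wells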
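Reaction rates are the 30-min fluorescence difference (ex 525, em 598 nm) in wells containing 15 nM Sfp, 5 uM rhodamine-CoA and 12.5 uM BHQ-2-YbbR at pH 7.6 with 10 mM MgCl2.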
PLK1 PBD block: PLK1 (human) polo-box domain binding inhibition. P53350. hit rate 2.8% among 360,000. Plk1 PBD binding of FITC phosphopeptide, fluorescence polarization. Potency, µM, for the others: max response, negative = inhibition, actives largely listed as inhibitors. AID 720504; note: series mostly up to about 57 µM; % is set by controls: 0 for no effect and ±100 for the full control effect; nearly all actives have a fitted effect of over 65% in size
* marks the source's active call; other numbers are inactive results; ? = inconclusive; . = no result shown; [ ] = another dose, or the depositor's remark. Most compounds without a hit are left out; they make up all but 12% or so of the library. Calls come from the whole dose curve; as a rule, active = well fitted curve in the direction sought with a large enough effect; inconclusive = small, poorly fitted or top-dose-only effect, or another doubt; inactive = no such curve, though single readings can be large; an effect the other way counts as inactive or inconclusive. Potency is the fitted concentration of half-maximal effect.

SMILES	BAZ2B inh	HP1b chromo inh	G9a block	JMJD2A Tudor inh	Sfp PPTase inh	PLK1 PBD block
COC(=O)C(NC(=O)c1ccccc1C(=O)O)c1ccc2ccccc2c1 (stereo unspecified)	-17%	60%	71µM*	-3%	7%	2%
COc1ccc(N2C(=O)[C@@H]3C(c4cccnc4)=NO[C@@H]3C2=O)cc1	-20%	26%	.	-35%	79µM*	-16%
CCOc1ccc(/C=N/n2cnnc2)cc1	5%	6%	-31%[12.7 µM]	-14%	16%	-4%
O=C(O)c1cccc(Cn2c(Cl)c(/C=N/NC(=O)c3cccc(O)c3)sc2=O)c1	1%	11%	14%	-14%	16%	-4%
CCCOC(=O)c1cccc(NC(=O)CSc2nnc3cc(C)c4ccccc4n23)c1	-2%	33%	-20%[59 µM]	-7%	.	.
Clc1ccc(CCNC(c2cccc(Cl)c2)c2nnc(-c3ccccc3)o2)cc1 (stereo unspecified)	37%	86%	76%[59 µM]	41%	.	.
Cn1ccnc1/C(=N\NC(=O)c1ccccc1)c1cccc([N+](=O)[O-])c1	-14%	3%	40µM*	-23%	3%	-12%
CCCc1sc(N/N=C/c2ccccn2)nc1-c1ccc(F)cc1	?	-20%	-46%[59 µM]	45µM*	-10%	-6%
CCC(C)NC(=O)Cn1c(=O)n(Cc2ccc(C(=O)NCCCOC)cc2)c(=O)c2ccccc21 (stereo unspecified)	-7%	20%	-2%[59 µM]	-11%	.	.
CN(CC(=O)Nc1c(Cl)cccc1Cl)C(=O)Cc1ccc2c(c1)CCC2	5%	?	3.5µM*	-6%	.	15µM*
O=S(=O)(Cc1ccccc1)CS(=O)(=O)Cc1ccccc1	.	29%	.	-10%	.	-7%
Cc1cccc(CN2CCN(C(c3ccccc3)c3ccc(Cl)cc3)CC2)c1 (stereo unspecified)	50µM*	60%	?	79µM*	-2%	?
Cc1cccc2cc(C(c3nnnn3CC3CCCO3)N3CCCC4(CCCCC4)C3)c(=O)[nH]c12 (stereo unspecified)	5%	.	-10%[59 µM]	.	21%	.
O=C1NC(c2ccccc2Cl)Nc2ccccc21 (stereo unspecified)	-1%	26%	15%[59 µM]	-30%	8%	-1%
O=C(c1ccc([N+](=O)[O-])cc1)N1CCSC1c1ccc(Br)cc1 (stereo unspecified)	?	16µM*	?	-12%[11.4 µM]	7%	17µM*
Cc1cccc(-c2nc(C)c(CCNC(=O)c3cccs3)s2)c1	2%	17%[57 µM]	17%[59 µM]	-8%	.	.
CN1CCc2c(sc3c2C(=O)NC(c2ccccn2)N3)C1 (stereo unspecified)	45µM*	36%	25µM*	20µM*	16µM*	?
CC1(C)CC(NC(=O)Nc2ccc([N+](=O)[O-])cc2)CC(C)(C)N1	-10%	19%	4%	-10%	-1%	-19%
COc1cc(/C=C/c2nc(C#N)c(NC(C)c3ccccc3)o2)cc(OC)c1OC (stereo unspecified)	-26%	3%	-36%[59 µM]	-11%	.	.
CCN1C(C)=C(C)S/C1=C1\SC(=S)N(N)C1=O	-19%	18%	.	-1%[57.1 µM]	20µM*	-10%
O=C(NC(=S)Nc1ccccc1N1CCOCC1)c1ccco1	-9%	35%	50µM*	-17%	3%	-2%
Cc1cccc(-c2[nH]c(C(C)(C)C)nc2-c2ccc3nccnc3c2)n1	.	.	2%[59 µM]	.	.	.
O=C1c2cc(S(=O)(=O)NCCO)ccc2-c2ccc(S(=O)(=O)NCCO)cc21	-19%	-38%	-17%	-24%	15%	-25%
CN1CCN(c2ccc(-c3ccnn3C(=O)Nc3cccc(C(F)(F)F)c3)cc2)CC1	-1%	14%	-15%[59 µM]	-13%	-21%	-14%
COc1cc(Cl)c(C)cc1Nc1nc2ccccc2nc1NS(=O)(=O)c1ccccc1	-1%	54%	-6%[59 µM]	-23%	.	.
SMILES	BAZ2B inh	HP1b chromo inh	G9a block	JMJD2A Tudor inh	Sfp PPTase inh	PLK1 PBD block
COc1cc2ccccc2cc1C(=O)NC(=S)Nc1cc(C(=O)O)ccc1C	?	9%	?	-24%	-4%	?
O=C(O)c1ccccc1Nc1ccccc1C(=O)O	-9%	-6%	79µM*	?	7%	-8%
Cc1ccc2oc(C(=O)N(Cc3sccc3C)C3CCS(=O)(=O)C3)c(C)c2c1 (stereo unspecified)	-15%	9%	-35%[59 µM]	-33%	.	.
S=c1[nH]nc(C2CCCCC2)n1Cc1ccccc1	-28%	18%	11µM*	35µM*	-4%	-17%
COc1ccc(-c2nc(N3CCN(S(=O)(=O)c4ccc(C)cc4)CC3)c3ccccc3n2)cc1	.	6%	.	-27%	.	.
Brc1ccc(Nc2nc(-c3cccnc3)cs2)cc1	-15%	31%	32µM*	-22%	45µM*	-9%
C=CCNc1nnc(SC2CC(=O)N(c3ccc(OCCC)cc3)C2=O)s1 (stereo unspecified)	-4%	-24%	8.9µM*	35µM*	50µM*	21µM*
Cc1ccc(S(=O)(=O)NC2OC(=O)C(Cl)=C2Cl)cc1 (stereo unspecified)	79µM*	27%	?	-9%	-2%	-25%
COc1cccc(N2C(=O)c3ccncc3C2=O)c1	-10%	10%	-10%	-15%	21%	4%
O=C(N/N=C/c1ccc(O)c(O)c1)c1cccc(S(=O)(=O)N2CCCC2)c1	-38%	-23%	40µM*	7.9µM*	.	-7%
O=C(CCCn1cc([N+](=O)[O-])cn1)N1CCCCC1	-4%	35%	27%[12.7 µM]	1%	20%	-1%
CCn1c(=S)[nH]c2ccccc21	-22%	1%	2.8µM*	79µM*	-9%	-16%
CCN(CC)CCCNC(=O)c1cn(CC)c2ccc(S(=O)(=O)N3CCc4ccccc4C3)cc2c1=O	1%	23%	-42%	-14%	5%	3%
c1ccc(COc2ccc(OCCn3cncn3)cc2)cc1	-18%	40%	3%[59 µM]	-10%	10%	-1%
COc1ccc(NS(=O)(=O)c2cnc(N)nc2)cc1Cl	-3%	31%[57 µM]	-31%[59 µM]	50µM*	.	.
CC(=O)c1c(C)oc2c1C(=O)c1ccccc1C2=O	0%	-3%	-13%	-21%	4%	-21%
CNc1ccc(OC(F)F)cc1C(=O)c1ccccc1	?	-6%	-16%[59 µM]	?	-21%	0%

Source: PubChem
